Pol eta inh-1: blocks human DNA polymerase eta activity. Q9Y253. recombinant Pol eta, fluorescent DNA replication assay. Potency, µM (series often up to 114 µM), for inactives: top-dose activity change, negative = inhibition, most hits filed as inhibitors. 1.2% of 390,000 active. AID 588591; note: % is set by controls: 0 for no effect and ±100 for the full control effect
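Pol eta at 10 nM preincubated with compounds 15 min at room temperature; reaction started with fluorescent substrate (50 nM final) and read kinetically at 0 and 10 min.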
POLB inh: blocks human DNA polymerase beta activity; 1.3% of 340,000 active; Potency, µM (series often up to 114 µM), for the others: at the top dose activity change, negative = inhibition, hits mostly inhibitors; Pol beta primer extension/strand displacement, fluorescence kinetic; AID 485314; note: % is set by controls: 0 for no effect and ±100 for the full control effect
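Curves were derived by four-parameter Hill fits of normalized qHTS data. The kinetic fluorescent primer-extension read was taken at 0 and 10 min after 50 nM substrate, following a 15 min room-temperature preincubation of 10 nM enzyme with compounds.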
WRN helicase inh-1: WRN helicase (human) inhibition; WRN helicase unwinding, fluorescent forked duplex, kinetic; 0.46% of 360,000 active; Potency, µM (series often up to 114 µM), without a hit: at the top dose activity change, negative = inhibition, actives largely listed as inhibitors; Q14191; note: % is set by controls: 0 for no effect and ±100 for the full control effect; nearly all actives have a fitted effect of over 55% in size
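Kinetic fluorescence helicase assay: unwinding of a quenched forked DNA duplex (100 nM final) with 2 mM ATP final raises red fluorescence (525/598 nm). Compounds sat 15 min at room temperature with 20 nM WRN beforehand.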
FEN1 inh-1: inhibitors of human flap endonuclease 1 | AID 588795 | P39748 | 0.35% of 390,000 active | Recombinant FEN1 flap cleavage, fluorescence, 15 min | Potency, µM (doses to about 114 µM), inactives show at the top dose activity change, negative = inhibition, actives largely listed as inhibitors; note: % is set by controls: 0 for no effect and ±100 for the full control effect; nearly all actives have a fitted effect of over 65% in size
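Compounds are tested as a concentration series against 10 nM FEN1; after a 15 min room-temperature preincubation, 50 nM substrate starts cleavage, with plate reads at 0 and 15 min. Normalized responses are fitted by a Hill equation.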
Pol kappa inh-1: DNA polymerase kappa (human) inhibition | 0.53% of 400,000 active | purified Pol kappa, fluorescent DNA synthesis assay, 10 min | Q9UBT6 | AID 588579 | Potency, µM (top dose mostly 107 µM), for inactives: at the top dose activity, negative = inhibition, most hits filed as inhibitors; note: % is set by controls: 0 for no effect and ±100 for the full control effect
Target sequence (Q9UBT6 whole entry, looked up): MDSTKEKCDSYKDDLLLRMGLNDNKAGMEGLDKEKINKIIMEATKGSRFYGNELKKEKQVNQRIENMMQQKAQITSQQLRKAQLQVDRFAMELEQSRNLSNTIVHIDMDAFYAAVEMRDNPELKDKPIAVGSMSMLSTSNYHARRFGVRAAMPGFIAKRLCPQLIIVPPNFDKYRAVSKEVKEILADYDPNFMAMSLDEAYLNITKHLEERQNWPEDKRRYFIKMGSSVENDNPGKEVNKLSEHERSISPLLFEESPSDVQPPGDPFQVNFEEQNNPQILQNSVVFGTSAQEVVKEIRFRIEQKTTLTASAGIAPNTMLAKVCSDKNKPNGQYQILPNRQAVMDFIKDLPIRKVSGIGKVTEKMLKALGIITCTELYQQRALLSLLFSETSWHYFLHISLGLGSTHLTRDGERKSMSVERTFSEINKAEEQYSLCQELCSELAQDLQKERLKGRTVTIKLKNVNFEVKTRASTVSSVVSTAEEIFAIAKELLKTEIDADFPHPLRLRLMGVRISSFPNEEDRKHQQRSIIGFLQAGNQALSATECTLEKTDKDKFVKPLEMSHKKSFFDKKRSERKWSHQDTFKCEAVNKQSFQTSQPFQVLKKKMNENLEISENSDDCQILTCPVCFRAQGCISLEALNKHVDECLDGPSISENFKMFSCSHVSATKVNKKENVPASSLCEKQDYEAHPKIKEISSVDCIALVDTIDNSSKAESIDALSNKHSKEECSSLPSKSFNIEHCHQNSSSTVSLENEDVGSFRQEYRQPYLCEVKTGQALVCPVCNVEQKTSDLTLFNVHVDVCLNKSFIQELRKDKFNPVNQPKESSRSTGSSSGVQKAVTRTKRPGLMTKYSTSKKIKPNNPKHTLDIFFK
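Inhibition of 10 nM Pol kappa is measured by a fluorescent read-out at 0 and 10 min following addition of 50 nM substrate (final), with a 15-min room-temperature compound preincubation.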
Pol iota inh: inhibitors of human DNA polymerase iota; Pol iota fluorescent replication assay, 10 min; Potency, µM (doses to about 115 µM), without a hit: at the top dose activity, negative = inhibition, most hits filed as inhibitors; 1% of 390,000 active; AID 588590
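Pol iota at 10 nM preincubated 15 min with compounds at room temperature; reaction started with fluorescent substrate, 50 nM final. Fluorescence read kinetically at 0 and 10 min; buffer-only wells as negative control.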
PGK validate: blocks T. brucei phosphoglycerate kinase. shares compounds with Pol kappa inh-1. TbPGK coupled GAPDH assay, Kinase-Glo luminescence. Potency, µM (titrated, usually from 57.5 µM), inactives show at the highest dose activity change, negative = inhibition, most hits filed as inhibitors. 79% of 500 active. AID 686980; note: % is set by controls: 0 for no effect and ±100 for the full control effect; nearly all actives have a fitted effect of over 65% in size
POLI cherry-pick: Human Pol iota inhibitor confirmatory assay; shares compounds with Pol kappa inh-1; Pol iota primer extension, TAMRA/BHQ fluorescence; Potency, µM, actives largely listed as inhibitors; 77% of 1,500 active; AID 720496
Pol kappa inh-2: confirmation of human DNA polymerase kappa inhibitors; purified Pol-kappa, fluorescent strand-displacement substrate; AID 720501; 76% of 920 active; shares compounds with Pol eta inh-1; Potency, µM, usual class: inhibitors
Pol eta inh-2: confirmation of human DNA polymerase eta inhibitors; 64% of 2,600 active; shares compounds with Pol eta inh-1; Potency, µM, actives largely listed as inhibitors; Pol eta primer extension, TAMRA/BHQ fluorescence, 10 min; AID 720502
FEN1 inh-2: confirmation of human FEN1 inhibitors | shares compounds with FEN1 inh-1 | FEN1 flap cleavage, TAMRA/BHQ2 fluorogenic DNA substrate | Potency, µM, usual class: inhibitors | 79% of 880 active; note: nearly all actives have a fitted effect of over 60% in size
WRN helicase inh-2: confirmation of human WRN helicase inhibitors; shares compounds with WRN helicase inh-1; WRN helicase DNA unwinding, fluorescence kinetic; 63% of 610 active; Potency, µM (titrated, usually from 57.1 µM), inactives show at the top dose activity, negative = inhibition, actives largely listed as inhibitors; note: nearly all actives have a fitted effect of over 65% in size
TO displacement: DNA binding via thiazole orange displacement; shares compounds with WRN helicase inh-1; thiazole orange DNA binding displacement, fluorescence; Potency, µM (titrated, usually from 57.1 µM), inactives show top-dose activity change, negative = inhibition, usual class: inhibitors; 10% of 610 active; AID 720499;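 note: drop in dye fluorescence marks compound binding to DNA; % is set by controls: 0 for no effect and ±100 for the full control effect; nearly all actives have a fitted effect of over 60% in size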
BLM helicase inh: blocks human BLM helicase in WRN counterscreen. shares compounds with WRN helicase inh-1. Recombinant BLM helicase DNA unwinding, red fluorescence. Potency, µM (series often up to 57.1 µM), inactives show at the top dose activity change, negative = inhibition, most hits filed as inhibitors. 60% of 610 active; note: nearly all actives have a fitted effect of over 60% in size
* = called active by the depositor; ? = inconclusive; . = no result given; [ ] = dose if it differs, or a comment. Sampled rows, rich in hits. Any-hit rate of the full collection: about 2.4%. Calls come from the whole dose curve; as a rule, active = well fitted curve in the direction sought with a large enough effect; inconclusive = small, poorly fitted or top-dose-only effect, or another doubt; inactive = no such curve, though single readings can be large; an effect the other way counts as inactive or inconclusive. Potency is the fitted concentration of half-maximal effect.

SMILES	Pol eta inh-1	POLB inh	WRN helicase inh-1	FEN1 inh-1	Pol kappa inh-1	Pol iota inh	POLI cherry-pick	Pol eta inh-2	WRN helicase inh-2	TO displacement	BLM helicase inh	others
COc1ccc(OC)c(NC(=O)CCc2c(C)nn(-c3ccc(N4CCCC4)nn3)c2C)c1	-12%	2%	.	-1%	0%	44%	.	.	.	.	.
O=C(CCN1C(=O)/C(=C\C=C\c2ccccc2)SC1=S)Nc1ccc(C(=O)O)cc1	28µM*	20µM*	56µM*	-19%	?	?	27*	85*	.	.	.	FEN1 inh-2=?
COc1ccc(NC(=O)/C(C#N)=C\c2ccc(OCc3ccc(C(=O)O)cc3)c(OC)c2)cc1	?	8%	35µM*	?	-4%	32µM*	?	?	-27%	?	?
COc1cccc(OC)c1C(=O)Nc1cccc(-c2nc3cc(C)cc(C)c3o2)c1	-1%	0%	.	-9%	2%	-7%	.	.	.	.	.
CC(=O)NC12CC3CC(C1)CC(C(=O)OCC(=O)Nc1ncc(Cl)c(C)c1Cl)(C3)C2	?	?	?	-11%	-35%	?	.	?	.	.	.
CCOC(=O)C1C(=O)C=C(c2ccc(C)cc2)CC1c1ccccc1 (stereo not drawn)	-13%	4%	-5%	-3%	-17%	97%	.	.	.	.	.
Cc1ccc2nc(CS)[nH]c2c1	.	.	.	-1%	7%	71%	.	.	.	.	.
Cc1ccc(NC(=O)CN(C)C(=O)c2cccc(-n3cccc3)c2)cc1	2.5µM*	.	35µM*	?	18µM*	8.9µM*	15*	17*	7.6µM*	-15%	2.2µM*
Cc1cccc(OCC(=O)Nc2cc(C)c(O)c(-c3nc4ccccc4o3)c2)c1	.	.	.	-7%	-5%	25%	.	.	.	.	.
C=CCSC1=N/C(=C\C=C\c2ccco2)C(=O)S1	3.5µM*	2.5µM*	32µM*	50µM*	14µM*	4.5µM*	21*	21*	19µM*	24µM*	5.4µM*	Pol kappa inh-2=9.5*
O=C(O)c1ccc(-n2cccc2/C=C2\SC(=O)N(Cc3ccc(Br)cc3)C2=O)cc1	.	.	.	.	.	.	75*	76*	.	.	.

Compound activity from PubChem.
